From PubChem BioAssay (Tox21)
Records with an inconclusive call do not appear. The source made the active and inactive calls. Calls follow the shape of the dose curve; as a rule, active = well fitted curve in the direction sought with a large enough effect in the repeat runs; inconclusive = weak or mixed curves; inactive = no such curve, though single readings can be large; an effect the other way counts as inactive or inconclusive.

Columns and labels:
[1] = qHTS RealTime-Glo MT Cell Viability Assay in HEK293 cells - 32 hour (AID 1224868); also: nearly all actives have a fitted effect of over 50% in size; also: potency is read from the fitted curve at half-maximal effect
In short: (§1)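 Viability tracked continuously by luminescence as live cells reduce a prosubstrate for NanoLuc; HEK293 cells preincubated 5 h, compound-treated at 37 C, and read at 0, 8, 16, 24, 32 and 40 h.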

[2] = A CellTox Green Cytotoxicity Assay to monitor cytotoxicity in HEK293 cells - 0 hour (AID 1224869); also: nearly all actives have a fitted effect of over 50% in size
In short: (§2)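 Dead-cell fluorescence measured kinetically: asymmetric cyanine dye, HEK293, 600 cells/well, 5 h settle, 23 nL cpd/DMSO, 37 C, reads 0–40 h every 8 h.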

[3] = qHTS RealTime-Glo MT Cell Viability Assay in HepG2 cells - 40 hour (AID 1224870); also: nearly all actives have a fitted effect of over 50% in size
In short: (§3)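 HepG2 cells (600/well) mixed with RealTime-Glo MT reagent, settled 5 h at 37 C/5% CO2 before compound addition. Nonlytic NanoLuc luminescence from viable-cell prosubstrate reduction read repeatedly during 40 h treatment at 37 C.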

[4] = A CellTox Green Cytotoxicity Assay to monitor cytotoxicity in HEK293 cells - 40 hour (AID 1224871); also: nearly all actives have a fitted effect of over 45% in size
In short: as §2

[5] = qHTS RealTime-Glo MT Cell Viability Assay in HEK293 cells - 16 hour (AID 1224872); also: top concentration of the series differs between compounds; nearly all actives have a fitted effect of over 50% in size
In short: as §1

[6] = qHTS RealTime-Glo MT Cell Viability Assay in HepG2 cells - 8 hour (AID 1224873); also: nearly all actives have a fitted effect of over 55% in size
In short: as §3

[7] = qHTS RealTime-Glo MT Cell Viability Assay in HEK293 cells - 40 hour (AID 1224874); conditions: RealTime-Glo luminescence; max response: active compounds read low; also: nearly all actives have a fitted effect of over 50% in size; also: potency is read from the fitted curve at half-maximal effect
In short: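 600 HEK293 cells per well, dispensed already mixed with RealTime-Glo MT reagents. Compound dosing came 5 h later. The same wells were read for luminescence at 0, 8, 16, 24, 32 and 40 h of exposure at 37 C.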

[8] = A CellTox Green Cytotoxicity Assay to monitor cytotoxicity in HEK293 cells - 24 hour (AID 1224875); also: series mostly up to about 77 µM; nearly all actives have a fitted effect of over 45% in size
In short: as §2

[9] = A CellTox Green Cytotoxicity Assay to monitor cytotoxicity in HepG2 cells - 16 hour (AID 1224876); also: nearly all actives have a fitted effect of over 45% in size
In short: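 First, HepG2 cells (600/well) mixed with reagent were plated; second, after 5 h at 37 C they received compounds via pintool; third, fluorescence was measured at 0 h through 40 h at 8 h intervals.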

[10] = qHTS RealTime-Glo MT Cell Viability Assay in HepG2 cells - 32 hour (AID 1224877); also: nearly all actives have a fitted effect of over 55% in size
In short: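 Viability was tracked continuously by NanoLuc luminescence from prosubstrate reduced by living HepG2 cells, at successive time points over 40 h of compound exposure. Cells with reagent were preincubated 5 h at 37 °C before compound addition.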
% is scaled to controls: 0 for no effect and ±100 for the full control effect.

CCCCOC(=O)[C@H](C)O
inactive: Potency [1] | Potency [2] | outcome [3] | Potency [4] | Potency [5] | outcome [6] | max response [7] 1.9% | Potency [8] | Potency [9] | outcome [10]

CCCCOCC(C)O (stereo not given)
inactive: Potency [1] | Potency [2] | outcome [3] | Potency [4] | Potency [5] | outcome [6] | max response [7] 10.5% | Potency [8] | Potency [9] | outcome [10]

OCC1CCC(CO)CC1 (stereo not given)
inactive: Potency [1] | Potency [2] | outcome [3] | Potency [4] | Potency [5] | outcome [6] | max response [7] 6.03% | Potency [8] | Potency [9] | outcome [10]

C=CCOC(=O)CCCCCC
inactive: Potency [1] | Potency [2] | outcome [3] | Potency [4] | Potency [5] | outcome [6] | max response [7] 3.28% | Potency [8] | Potency [9] | outcome [10]

CC(C)CCOC(=O)c1ccccc1
inactive: Potency [1] | Potency [2] | outcome [3] | Potency [4] | Potency [5] | outcome [6] | max response [7] -0.72% | Potency [9] | outcome [10]

CC(C)Cn1cnc2c1c(=O)n(C)c(=O)n2C
inactive: Potency [1] | Potency [2] | outcome [3] | Potency [4] | Potency [5] | outcome [6] | max response [7] 2.8% | Potency [8] | Potency [9] | outcome [10]

CC1(C)O[C@H]2CC(=O)OC[C@]23[C@H]2CC[C@@]4(C)[C@H](c5ccoc5)OC(=O)[C@H]5O[C@]54[C@]2(C)C(=O)C[C@@H]13
inactive: Potency [1] | Potency [2] | outcome [3] | Potency [4] | Potency [5] | outcome [6] | max response [7] 3.36% | Potency [8] | Potency [9] | outcome [10]

COc1cc(/C=C/C(N)=O)cc(OC)c1OC
inactive: Potency [1] | Potency [2] | outcome [3] | Potency [4] | Potency [5] | outcome [6] | max response [7] -21.8% | Potency [8] | Potency [9] | outcome [10]

COC(=O)c1ccccc1C(=O)O
inactive: Potency [1] | Potency [2] | outcome [3] | Potency [4] | Potency [5] | outcome [6] | max response [7] -0.818% | Potency [8] | Potency [9] | outcome [10]

CC(Oc1cc(Cl)ccc1Cl)C(=O)O (stereo not given)
inactive: Potency [1] | Potency [2] | outcome [3] | Potency [4] | Potency [5] | outcome [6] | max response [7] -5.27% | Potency [8] | Potency [9] | outcome [10]

O=C(O)c1cc2ccccc2nc1C(=O)O
inactive: Potency [1] | Potency [2] | outcome [3] | Potency [4] | Potency [5] | outcome [6] | Potency [8] | Potency [9] | outcome [10]

CC(=O)OC(C)=O
inactive: Potency [1] | Potency [2] | outcome [3] | Potency [4] | outcome [6] | max response [7] 9.5% | Potency [8] | Potency [9] | outcome [10]

COc1nc(N)nc2nc[nH]c12
inactive: Potency [1] | Potency [2] | outcome [3] | Potency [4] | outcome [6] | max response [7] -26% | Potency [8] | Potency [9] | outcome [10]

CC(C)NC(=O)c1ccc(C=O)cc1
inactive: Potency [1] | Potency [2] | outcome [3] | Potency [4] | Potency [5] | outcome [6] | Potency [8] | Potency [9] | outcome [10]

CCCC(=O)Nc1ccc(OCC(O)CNC(C)C)c(C(C)=O)c1 (stereo not given)
inactive: Potency [1] | Potency [2] | outcome [3] | Potency [4] | outcome [6] | max response [7] 4% | Potency [8] | Potency [9] | outcome [10]

COc1cc2c(cc1OC)C(=O)C(CC1CCN(Cc3ccccc3)CC1)C2 (stereo not given)
active: Potency [1] 21.3 µM | Potency [7] 23.9 µM
inactive: Potency [2] | outcome [3] | Potency [4] | outcome [6] | Potency [8] | Potency [9] | outcome [10]

O=C[O][Al]([O]C=O)[O]C=O
inactive: Potency [1] | Potency [2] | outcome [3] | Potency [4] | Potency [5] | outcome [6] | Potency [8] | Potency [9] | outcome [10]

CCCCCCC1(C)CCC(=O)O1 (stereo not given)
inactive: Potency [1] | Potency [2] | outcome [3] | Potency [4] | Potency [5] | outcome [6] | Potency [8] | Potency [9] | outcome [10]

CC1=NN(c2ccc(S(=O)(=O)O)cc2)C(=O)C1
inactive: Potency [1] | Potency [2] | outcome [3] | Potency [4] | Potency [5] | outcome [6] | Potency [8] | Potency [9] | outcome [10]
